Most compounds without a hit are left out; they make up all but 19% or so of the library.
IL1B secr inh = qHTS for Inhibitors of Inflammasome Signaling: IL-1-beta AlphaLISA Primary Screen. THP-1 LPS/ATP IL-1B secretion, AlphaLISA, 16 h; hits give low values. activity change, % at 57.5 µM. actives 4.7% (n = 360,000); in the data active means activity change below about -50%; inconclusive means mostly about -30% to -49%
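Secreted IL-1B measured by AlphaLISA bead assay after 16 h compound exposure of THP-1 cells; compounds (final up to 57.5 uM) added 1 h before LPS (250 ng/mL) and ATP (1.25 mM) stimulation; lower signal means less secretion.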
TDP1 cell noCPT = qHTS for Inhibitors of human tyrosyl-DNA phosphodiesterase 1 (TDP1): qHTS in cells in absence of CPT; DT40 Tdp1-/- hTDP1 cells, no CPT, ATP luminescence, 48 h; Potency, µM (series often up to 46.2 µM), without a hit: at the highest dose activity change, negative = growth inhibition, most hits filed as inhibitors; actives 15% (n = 420,000); AID 686978, 2013; further: potency means the concentration at half of the fitted maximal effect; nearly all actives have a fitted effect of over 55% in size
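Camptothecin absent (DMSO only). Human TDP1-complemented DT40 knockout cells, 400 cells/well, 37 °C for minimum 48 hr; ATP measured via CellTiter-Glo, 30 min dark incubation, luminescence.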
ELG1 repair inh = qHTS screen for small molecules that inhibit ELG1-dependent DNA repair in human embryonic kidney (HEK293T) cells expressing luciferase-tagged ELG1. HEK293T ELG1-luciferase reporter, luminescence, 16 h; DNA damage induced by 5-fluorouridine. actives 2.3% (n = 330,000). Potency, µM (titrated, usually from 46.1 µM), for inactives: at the top dose activity change, negative = inhibition, usual class: inhibitors; further: potency means the concentration at half of the fitted maximal effect; nearly all actives have a fitted effect of over 55% in size
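Luminescence from the luciferase reporter, measured 30 min after ONE-Glo reagent at room temperature, was the read-out. Beforehand, 2,000 cells per well were exposed for 16 hr at 37 °C to 5-fluorouridine together with compound or vehicle.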
DT40 TDP1 CPT = qHTS for Inhibitors of human tyrosyl-DNA phosphodiesterase 1 (TDP1): qHTS in cells in presence of CPT. Potency, µM (doses to about 46.2 µM), for the others: at the highest dose activity change, negative = growth inhibition, most hits filed as inhibitors. actives 12% (n = 420,000). chicken DT40 Tdp1-/-;hTDP1 cells + 20 nM CPT, ATP luminescence, 48 h. AID 686979, 2013; further: potency means the concentration at half of the fitted maximal effect; nearly all actives have a fitted effect of over 55% in size
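Chicken DT40 Tdp1-/- cells stably complemented with human TDP1 were seeded at 400 cells/well in medium containing 20 nM camptothecin, exposed to pin-transferred compounds, and grown at 37 °C for at least 48 hr. Viability was read as ATP luminescence.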
TDP1 block = qHTS Assay for Inhibitors of Tyrosyl-DNA Phosphodiesterase (TDP1); Tyrosyl-DNA phosphodiesterase 1 (Homo sapiens), Q9NUW8; recombinant TDP1, AlphaScreen DNA substrate cleavage; Potency, µM (top dose mostly 130 µM), inactives show at the top dose activity change, negative = inhibition, most hits filed as inhibitors; actives 0.28% (n = 350,000); AID 485290, 2010; further: potency means the concentration at half of the fitted maximal effect; nearly all actives have a fitted effect of over 40% in size
Target sequence (Q9NUW8 whole entry, looked up): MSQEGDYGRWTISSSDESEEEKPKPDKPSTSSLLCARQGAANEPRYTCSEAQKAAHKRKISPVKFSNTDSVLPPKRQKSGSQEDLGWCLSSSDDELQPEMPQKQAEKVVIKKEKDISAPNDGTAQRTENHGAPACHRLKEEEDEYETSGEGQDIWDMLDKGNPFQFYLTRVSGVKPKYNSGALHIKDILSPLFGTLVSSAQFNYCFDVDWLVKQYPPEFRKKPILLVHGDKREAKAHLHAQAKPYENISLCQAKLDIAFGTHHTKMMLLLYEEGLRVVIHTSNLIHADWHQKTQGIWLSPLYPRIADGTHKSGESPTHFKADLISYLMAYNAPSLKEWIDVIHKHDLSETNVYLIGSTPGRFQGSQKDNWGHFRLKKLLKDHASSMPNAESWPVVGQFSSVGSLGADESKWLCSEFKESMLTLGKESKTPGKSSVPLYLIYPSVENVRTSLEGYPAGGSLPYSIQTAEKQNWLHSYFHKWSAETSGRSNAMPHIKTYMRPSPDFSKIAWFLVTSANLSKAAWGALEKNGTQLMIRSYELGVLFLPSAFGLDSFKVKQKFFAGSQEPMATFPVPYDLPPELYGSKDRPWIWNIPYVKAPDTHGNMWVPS
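Signal: AlphaScreen proximity between streptavidin donor and anti-FITC acceptor beads on intact substrate. Reaction: Tdp1 1 nM, substrate 15 nM final, 5 min RT after 15 min compound preincubation.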
Giardia kill = Small Molecules that selectively kill Giardia lamblia: qHTS; Giardia lamblia trophozoite viability; activity change, % at 7.66 µM, hits read low; actives 0.15% (n = 340,000); AID 540267, 2011; in the data active means activity change below about -80%; inconclusive means between about -30% and that limit;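 further: parasites exposed to compound for two days anaerobically before the ATP read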
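Compounds were tested on trophozoites seeded at 100 cells/well and held 48 hrs at 37 deg C anaerobically. An ATP-based luminescent kit measured the remaining live cells.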
Numbers without * were called inactive; ? = inconclusive; . = no result shown; [ ] = another dose, or the depositor's remark. Unless noted, the call rests on the fitted dose curve; in most records, active means well fitted curve in the direction sought with a large enough effect; inconclusive means small, poorly fitted or top-dose-only effect, or another doubt; inactive means no such curve, though single readings can be large; an effect the other way counts as inactive or inconclusive. On the % scale 0 is the no-effect control and ±100 the full control effect.

SMILES	IL1B secr inh	TDP1 cell noCPT	ELG1 repair inh	DT40 TDP1 CPT	TDP1 block	Giardia kill
CCCNC(=O)C1CCCN(S(=O)(=O)c2ccc3c(c2)CC(C)N3C(=O)C2CC2)C1 (stereo unspecified)	-8	?	?	?	.	?
c1ccc(CCc2nnc3n2CCN(Cc2ccc4ccccc4n2)CC3)cc1	.	-30%	.	?	.	.
O=C(CN1C(=O)c2ccccc2C1=O)NCC1Cc2cccc(-c3ncccn3)c2O1 (stereo unspecified)	.	-11%	.	1%	.	.
CCc1nc2c(OCC(=O)c3ccc(F)cc3)cccn2c1N(C)C(=O)c1ccc(OC)cc1	-12	-5%	.	-15%	.	.
O=C(CCn1ccc2cc(S(=O)(=O)N3CCCC3)ccc21)NCc1cccc(Br)c1	.	?	.	18µM*	3%	.
Cc1cccc2c(=O)c(Br)c(C)n(Cc3ccccc3)c12	29	-10%	-1%	-10%	4%	0
CCOc1ccc(-c2n[nH]c3c2C(c2cccs2)N(c2ccc(Br)cc2)C3=O)cc1 (stereo unspecified)	.	?	.	?	2%	.
COc1ccccc1N1CCN(C(=O)CSc2nnc3n2C(C)(C)Cc2ccccc2-3)CC1	-28	15µM*	9.2µM*	13µM*	1%	-2
Cc1cc(C)nc(N/N=C/c2ccccc2OCc2ccc(Cl)cc2)n1	10	?	?	16µM*	4%	5
O=C(COc1ccc(Cl)cc1)Nc1ccc(N2CCN(C(=O)c3ccco3)CC2)cc1	?	13µM*	-29%	10µM*	6%	-2
COc1ccc(OCC(O)CNC(=O)/C=C/c2cccc([N+](=O)[O-])c2)cc1 (stereo unspecified)	-23	?	?	?	-3%	-16
COc1ccccc1CNC(=O)Nc1ccc2c(c1)N(C)C(=O)c1ccccc1S2	.	?	.	?	6%	.
CCOC(=O)CSc1nc2ccccc2c(=O)n1CC1CCC(C(=O)NCc2ccco2)CC1 (stereo unspecified)	0	23µM*	-16%	?	2%	8
CCN(Cc1cccs1)C(=O)CN1C(=O)NC(c2ccccc2)(c2ccccc2)C1=O	-14	?	-11%	?	1%	26
Cc1ccc(-n2nc3c(N4CCC(C(=O)N5CCCCCC5)CC4)nnc(C)c3c2C)cc1	-9	5.8µM*	-48%	7.3µM*	1%	-11
CCC(C)[C@@H](CN)NCC1(c2ccccc2)CC1 (stereo partly specified)	-9	-10%	-3%	-4%	-1%	-1
COCCn1c(=O)c(-c2ccc(F)cc2)nc2cnc(OC)nc21	.	-10%	.	-22%	.	.
O=C(Nc1ccccc1Cl)C1CCN(Cc2cnn(-c3ccccc3)c2-n2cccc2)CC1	-22	23µM*	?	16µM*	2%	6
Cc1ccc(Nc2cc(C(=O)NCCCN3CCOCC3)c3ccccc3n2)cc1C	5	?	?	?	1%	-2
Cc1ccc(S(=O)(=O)N(C)Cc2ccccc2)cc1C(=O)N1CCCCC1	0	?	?	15µM*	0%	-11
Cn1c(=O)cc(Nc2ccccc2)c2c(=O)n(-c3ccccc3)c(=O)n(-c3ccccc3)c21	.	?	-16%	0%	3%	0
Cc1ccc(S(=O)(=O)N(C)c2ccc(OC(=O)c3cccs3)cc2)cc1	-14	?	-15%	-28%	-4%	-3
O=C(NCc1nnc(SCc2ccccc2)n1-c1ccccc1)C12CC3CC(CC(C3)C1)C2	?	18µM*	-9%	15µM*	-4%	-2
COc1ccccc1N1CCN(Cc2cc(=O)oc3cc(C)cc(C)c23)CC1	28	?	.	?	.	.
COc1ccc(NC(=O)CN(C)C(=O)Cc2n[nH]c(=O)c3ccccc23)cc1	31	-10%	?	9.2µM*	.	-7
COc1cc2c3nnc(-c4ccc(F)cc4)c-3cn(Cc3cccc(C)c3)c2cc1OC	-98*	2.6µM*	-25%	1.8µM*	5%	1
CCOC(=O)c1ccc(NC(=O)C2CC2)cc1	0	6.5µM*	?	8.2µM*	5%	-7
CC(O)(c1cccnc1)c1nc(-c2ccc3ccccc3c2)cs1 (stereo unspecified)	5	23µM*	.	21µM*	.	.
CC(=O)Cn1ncc(N2CCCCC2)c(Cl)c1=O	-2	-9%	?	-9%	3%	-18
COc1cccc(NC(=O)CN(C)C(=O)/C=C/c2cn(Cc3ccccc3)nc2-c2cccnc2)c1	?	?	15µM*	?	-4%	-14

Screening results as filed in PubChem BioAssay.
